Shown are actives, neighbours in structure and some others; about 3.3% of the full set was active somewhere.
MITF TRPM1 HTS: activators of MITF-driven TRPM1 promoter reporter, primary screen, cell-based, SK-MEL-5, luciferase, single point; activation, % at 12.5 µM; 300,000 tested, 0.75% active; AID 588334, 2011; SK-MEL-5 TRPM1-promoter luciferase, 24 h; % of positive control, neutral wells = 0;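 active = mean activation of at least 80% with every replicate also reaching 80%; inconclusive = mean reaches 80% but some replicate falls short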;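 note: 0% = neutral control wells and 100% = parthenolide positive control wells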
esBAF inh: Bmi1 luciferase reporter increase in mESCs, primary screen, esBAF inhibitor project, mouse ES cells, Bmi1 luciferase knock-in, single point. 350,000 tested, 2% active. AID 602393, 2012. 24 h; 100% = twice the neutral-well signal. reporter increase, % at 12.5 µM; in the data active = activation above about 40%; inconclusive = no clear call, values can overlap the other calls;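 note: 0% = median of the plate's neutral control wells and 100% = double that signal; a rise in the Bmi1 reporter signal indicates esBAF inhibition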
Wnt bcat act: Wnt/beta-catenin pathway activators, primary screen, cell-based, plate reader, single point; Wnt/beta-catenin reporter cell assay, activator; activation, % at 9.35 µM; 300,000 tested, 1.2% active; AID 743398, 2014; in the data active = activation above about 30%, passing the limit was not always enough; inconclusive = no clear call, values can overlap the other calls;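 note: 0% = neutral control wells and 100% = positive control wells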
C2C12 statin: suppressors of statin myotoxicity in C2C12 myotubes, primary screen, cell-based, single point, plate reader | C2C12 myotubes + simvastatin, ATP luminescence, 48 h; scaled: DMSO 0, geranylgeraniol control 100 | rescue of ATP level, % at 7.49 µM | 330,000 tested, 0.78% active | AID 602340, 2012;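 active = mean ATP rescue above about 67%, or every replicate alone reaching that limit, limit read from the data, passing the limit was not always enough; inconclusive = no clear call, values can overlap the other calls; inactive = mean under the limit and some replicate under it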;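 note: myotubes were challenged with 10 µM simvastatin during compound exposure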
FXN GAA850 act: FXN promoter activators, primary screen, cell-based, luciferase luminescence, HEK293 lucGAA850. HEK293 lucGAA850 FXN promoter luciferase reporter, 24 h; percent of 10 µM SAHA response. activation, % at 6 µM. 360,000 tested, 0.56% active. AID 540364, 2011;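 active = activation above the average of all compounds screened plus 3 SD, cutoff fixed separately per campaign, cut at about 7.5% in these data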;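 note: 0% = DMSO wells and 100% = 10 µM SAHA wells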
Ring1 derepress: Ring1 mRNA increase in mouse ESCs, confirmation, esBAF inhibitor project, cell-based, mouse ESC, RT-qPCR, cherry-pick | shares compounds with esBAF inh | mouse ESC E14, Ring1 mRNA RT-qPCR fold change | fold change at 33 µM | 550 tested, under 10 active | AID 743176, 2013;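 active = Ring1 gene expression raised more than 2-fold over untreated cells in both replicates at either tested dose; inconclusive = only one replicate above 2-fold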;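 note: Ring1 transcript normalised to actin housekeeping signal by TaqMan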
Fgf4 repress: Fgf4 mRNA decrease in mouse ESCs, confirmation, esBAF inhibitor project, cell-based, mouse ESC, RT-qPCR, cherry-pick; Fgf4 expression fold change at 33 µM; shares compounds with esBAF inh; mouse ESC E14, Fgf4 mRNA qPCR fold change; active compounds read low; 550 tested, 4% active;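 active = Fgf4 expression under 0.8 fold of control in both repeat measurements at one or both tested doses; inconclusive = under 0.8 fold in just a single repeat measurement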;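 note: Fgf4 transcript normalised to actin in duplex TaqMan qPCR; cells exposed to compound for 24 h before lysis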
Bmi1 derepress: esBAF inhibition via Bmi1 de-repression, confirmation, cell-based, RT-qPCR, mouse ESC, single point, cherry-pick; AID 743180, 2013; shares compounds with esBAF inh; mouse ESE14 ES cells, Bmi1 mRNA qPCR fold; active compounds read high; 550 tested, under 10 active; fold change at 33 µM;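 active = Bmi1 expression fold change above 6 at either tested concentration, seen in replicate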;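 note: higher fold means more Bmi1 de-repression and stronger esBAF inhibition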
A549 cytotox: A549 cell cytotoxicity, cytotoxicity control, plate reader, single point, cherry-pick | shares compounds with esBAF inh | AID 743188, 2013 | 550 tested, under 10 active | cell viability change % (negative = cytotoxic), % at 25 µM, hits read low; call rule not given here
HepG2 cytotox SP: HepG2 cell cytotoxicity, cytotoxicity control, plate reader, single point, cherry-pick | 550 tested, 4% active | shares compounds with esBAF inh | activity change, negative = inhibition, % at 25 µM | active compounds read low | AID 743189, 2013; in the data active = activity change below about -50%
HEK293 cytotox SP: HEK293 cell cytotoxicity, cytotoxicity control, plate reader, single point, cherry-pick | shares compounds with esBAF inh | activity change, negative = inhibition, % at 25 µM, hits read low | 550 tested, 3% active | AID 743190, 2013; in the data active = activity change below about -38%, passing the limit was not always enough
Active calls of the source: *; ? = inconclusive; . = no result shown.

SMILES | MITF TRPM1 HTS | esBAF inh | Wnt bcat act | C2C12 statin | FXN GAA850 act | Ring1 derepress | Fgf4 repress | Bmi1 derepress | A549 cytotox | HepG2 cytotox SP | HEK293 cytotox SP
CCCC#Cc1cnc2c(c1)C(=O)N([C@@H](C)CO)C[C@H](C)[C@H](CN(C)C(=O)Nc1ccc(OC)cc1)O2 | . | 0.5 | . | 14.5 | . | . | . | . | . | . | .
O=C(Nc1cccc(O)c1)c1ccc(Br)cc1 | 71.3 | 57.2* | . | 0.3 | 4.8 | 1.05 | 1.12 | 1.28 | -7.1 | -10.7 | -17.9
Cc1csc(Nc2nc(N)c(C(=O)Nc3ccccc3)o2)n1 | 93.4* | 51.9* | 16.7 | -22.7 | 1.2 | 1.51 | 0.952 | 1.77 | 4.9 | 12.7 | -7.9
COc1ccc(Cc2nc(-c3cccc(C)c3)no2)cc1 | 38.7 | 57.5* | -2.2 | 13.5 | 3.2 | 1.01 | 0.877 | 1.4 | -6.7 | -14.1 | -2.2
O=C(COc1ccc2c3c(c(=O)oc2c1)CCC3)N1CCCC1 | 11.6 | 2.5 | -0.7 | -5.9 | 0.6 | . | . | . | . | . | .
Cc1cc(/C=N\NC(=O)COc2cccc3cccnc23)c(C)n1-c1ccc(Br)cc1 | -6.7 | . | -2.8 | . | 0.5 | . | . | . | . | . | .
C[C@@H]1CN([C@H](C)CO)S(=O)(=O)c2ccc(C#CC3CC3)cc2O[C@@H]1CN(C)C | . | -0.8 | . | 15.9 | . | . | . | . | . | . | .
Cc1ccc(Nc2cccccc2=O)cc1 | ? | 54.7* | 26.2 | 2.3 | 6.7 | 1.13 | 1.08 | 1.77 | -5.4 | -20.9 | -8.7
Cc1ccc(NC(=O)Nc2ccc(F)c(Cl)c2)cc1 | 65.4 | 64.4* | 47.3* | -27.2 | 1.1 | 0.944 | 1.31 | 1.55 | -9.2 | -18.2 | -33.2
CC(C)c1ccc(NC(=O)c2ccc3snnc3c2)cc1 | 76.2 | 71.7* | 19.1 | -39.9 | 5.6 | 1.15 | 0.938 | 1.79 | -2.6 | 10.8 | -5.2
COC(=O)Cc1[nH]nc2c1C1(C(=O)N(Cc3ccccc3)c3ccccc31)C(C#N)=C(N)O2 (stereo not given) | 9.2 | -3.8 | -3.4 | 5.5 | -1.8 | . | . | . | . | . | .
C[C@H]1CN([C@@H](C)CO)C(=O)c2cc(NC(=O)Cc3cn(C)c4ccccc34)ccc2O[C@H]1CN(C)C | . | -3.8 | . | 0.2 | . | . | . | . | . | . | .
O=C1S/C(=C\c2ccc(N3CCOCC3)o2)C(=O)N1c1ccccc1 | 61.4 | 0.0 | -3.6 | 5.1 | 7.5 | . | . | . | . | . | .
Cn1c2ccccc2c(=O)c2cc(C#Cc3cccc(N)c3)ccc21 | 75.6 | 32.2 | . | 6.4 | 0.2 | . | . | . | . | . | .
CC(=O)c1ccc(NC(=O)c2cc(C)nc3ccccc23)cc1 | 54.3 | 62.0* | 4.8 | -5.2 | 2.0 | 1.35 | 1.09 | 1.52 | 4.3 | -26.7 | -3.4
O=C(Cc1cccs1)Nc1nc2c(s1)CCCC2 | 55.6 | 59.2* | 13.4 | -4.7 | -4.5 | 1.03 | 0.793* | 1.31 | -27.5 | 9.1 | -54.6*
O=C(c1ccco1)n1nc(-c2ccc(Cl)cc2)nc1NCc1ccco1 | . | 39.3 | -1.0 | -39.9 | 1.9 | . | . | . | . | . | .
CO[C@@H]1CN(C)C(=O)c2cc(NS(C)(=O)=O)ccc2OC[C@@H](C)N(Cc2ccccc2)C[C@@H]1C | . | -2.1 | . | 10.6 | . | . | . | . | . | . | .
COc1cc(-c2nnc3sc(C4CCCCC4)nn23)cc(OC)c1OC | . | -16.8 | . | . | 7.2 | . | . | . | . | . | .
Clc1ccc(/C=N/NC(=Nc2ccccc2)c2ccccn2)c(Cl)c1 | 13.6 | -13.2 | . | 10.5 | 3.4 | . | . | . | . | . | .
CO[C@@H]1CN(C)C(=O)c2cc(NC(=O)c3cccc(F)c3)ccc2OC[C@@H](C)N(C(C)=O)C[C@H]1C | . | 0.9 | . | -8.6 | . | . | . | . | . | . | .
COc1ccc2nc3ccccc3[n+]([O-])c2c1 | 26.1 | 72.1* | 4.0 | 5.5 | 3.0 | 1.38 | 1.3 | 2.53 | -6.2 | -13.7 | -11.0
O=C(NCCO)c1cccc(-c2cnc3c(Nc4cccc(OC(F)(F)C(F)F)c4)nccn23)c1 | . | 71.4* | 0.5 | -2.2 | 3.1 | 1.16 | ? | 2.35 | 10.0 | -19.8 | -2.3
Nc1nc(SCc2ccccc2)cc(SCc2ccccc2)n1 | 54.0 | 65.2* | 39.0* | 2.9 | 5.9 | 1.14 | 1.08 | 1.66 | -12.4 | 1.1 | -3.6
c1coc(CNc2nc(-c3cccs3)cs2)c1 | 77.7 | . | 22.5 | . | 5.2 | . | . | . | . | . | .
CC(=O)c1cccc(Nc2nc(N3CCOCC3)nc(N3CCOCC3)n2)c1 | 18.5 | -3.1 | -0.3 | -7.2 | 0.0 | . | . | . | . | . | .
CCCNC(=O)N[C@@H]1CC[C@@H](CC(=O)NC2CCC2)O[C@@H]1CO | . | 0.1 | . | -7.0 | . | . | . | . | . | . | .
CC(=O)c1c(C)[nH]c(C(=O)OCc2c(F)cccc2Cl)c1C | 3.8 | 12.2 | -2.8 | -2.3 | 4.6 | . | . | . | . | . | .
